Measured values published in PubChem BioAssay (NCATS).
Results filed as inconclusive are left out. Entries that show only a call come without a potency. The source made the active and inactive calls. The call rests on the fitted dose curve; in most records, active means well fitted curve in the direction sought with a large enough effect; inconclusive means small, poorly fitted or top-dose-only effect, or another doubt; inactive means no such curve, though single readings can be large; an effect the other way counts as inactive or inconclusive.

experiment: qHTS for Inhibitors of Ubiquitin-specific Protease USP2a Using CHOP2 as the Reporter: K633 Counterscreen (AID 652168); settings: No-enzyme DiUb K48 IQF substrate fluorescence interference, kinetic; series mostly up to 57.5 µM
In short: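 Detection-system control: fluorescence of K48-linked DiUb-4IQF substrate (100 nM as added) tracked over time, Ex 525/Em 598, with pinned compounds and no enzyme, in pH 8 Tris buffer containing beta-mercaptoethanol and 0.05% Chaps.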

SMILES | outcome
O=[S+]([O-])(NCc1nccs1)c1ccc(Nc2nc(-c3ccccc3)cs2)cc1 | inactive
N#Cc1ccc(N[S+](=O)([O-])c2ccc(Nc3nc(-c4ccccc4)cs3)cc2)cc1 | inactive
Cc1ccc(S(=O)(=O)Nc2cc3c(cc2C(=O)Nc2nc(-c4ccccc4)cs2)OCO3)cc1 | inactive
O=S(=O)(Nc1nccs1)c1ccc(Nc2nc(-c3ccccc3)cs2)cc1 | inactive
Cc1ccc(S(=O)(=O)Nc2ccc(Br)cc2C(=O)Nc2nc(-c3ccccc3)cs2)cc1 | inactive
O=C(Nc1nc(-c2ccccc2)cs1)c1ccncc1NS(=O)(=O)c1cccc2cccnc12 | inactive

experiment: qHTS for Inhibitors of Ubiquitin-specific Protease USP2a Using CHOP2 as the Reporter: Cytotox Assay (AID 652170); settings: HCT116 viability, CellTiter-Glo luminescence, 72 h; series mostly up to 46.1 µM; further: nearly all actives have a fitted effect of over 70% in size; further: potency means the concentration at half of the fitted maximal effect
In short: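 Cytotoxicity read as ATP luminescence (CellTiter-Glo) after 72 hr compound treatment at 37 deg C. Cells: HCT116, 600/well in DMEM plus 10% FBS. Normalization between DMSO-treated cells and cell-free wells.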

SMILES | Potency
N#Cc1ccc(NS(=O)(=O)c2ccc(NC(=O)Cc3ccc(F)c(Cl)c3)cc2)cc1 | inactive
O=[S+]([O-])(NCc1nccs1)c1ccc(Nc2nc(-c3ccccc3)cs2)cc1 | inactive
N#Cc1ccc(N[S+](=O)([O-])c2ccc(Nc3nc(-c4ccccc4)cs3)cc2)cc1 | inactive
Cc1ccc(S(=O)(=O)Nc2cc3c(cc2C(=O)Nc2nc(-c4ccccc4)cs2)OCO3)cc1 | 16.6 µM (active)
N#Cc1ccc(NS(=O)(=O)c2ccc(NC(=O)Cc3ccc(Cl)c(Cl)c3)cc2)cc1 | inactive
Cc1ccc(S(=O)(=O)Nc2ccc(Br)cc2C(=O)Nc2nc(-c3ccccc3)cs2)cc1 | 4.69 µM (active)
O=C(Nc1nc(-c2ccccc2)cs1)c1ccncc1NS(=O)(=O)c1cccc2cccnc12 | inactive
